The structures appear in SMILES notation. Several values for one entry are separate records, joined by “and”; a condition that tells them apart may be missing. Equal values may be shown once. Records with an inconclusive call do not appear. Entries that show only a call come without a potency. Activity calls are given as the source filed them. Calls follow the shape of the dose curve; as a rule, active = well fitted activation curve with a large enough effect in the repeat runs; inconclusive = weak or mixed curves; inactive = no such curve, though single readings can be large or run the other way.
Potency is read from the fitted curve at half-maximal effect.

Nuclear receptor subfamily 1 group I member 3 (Homo sapiens), sequence (Q14994 whole entry, looked up): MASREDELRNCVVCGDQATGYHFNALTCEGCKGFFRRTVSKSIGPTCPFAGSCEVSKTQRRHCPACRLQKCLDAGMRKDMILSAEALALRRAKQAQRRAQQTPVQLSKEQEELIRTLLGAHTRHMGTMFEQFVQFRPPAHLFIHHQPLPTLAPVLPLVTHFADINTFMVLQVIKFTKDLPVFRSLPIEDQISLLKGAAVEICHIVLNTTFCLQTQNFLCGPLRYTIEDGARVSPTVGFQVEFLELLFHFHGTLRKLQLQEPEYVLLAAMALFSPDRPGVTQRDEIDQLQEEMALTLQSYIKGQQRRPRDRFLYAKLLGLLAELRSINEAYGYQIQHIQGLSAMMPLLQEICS

The assay concerns the target Nuclear receptor subfamily 1 group I member 3 (Homo sapiens) (UniProt Q14994). Briefly: qHTS assay to identify small molecule agonists of the constitutive androstane receptor (CAR) signaling pathway (AID 1224839). Also: nearly all actives have a fitted effect of over 15% in size.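 As to activation: HepG2 cells stably carrying human CAR and a CYP2B6 luciferase reporter.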 The following applies: HepG2 hCAR CYP2B6-luciferase, agonist mode, 24 h; series mostly up to 92.4 µM; activation: at the top concentration. The source says:
National Center for Advancing Translational Sciences [NCATS] NIH Chemical Genomics Center [NCGC] U.S. Environmental Protection Agency [EPA] National Institutes of Environmental Health Sciences [NIEHS] National Toxicology Program [NTP] Assay overview: The constitutive androstane receptor (CAR) is a nuclear receptor which regulates multiple drug metabolizing enzymes (DMEs) and transporters. Activating CAR will generally increase the transcription and subsequent translation of CYP2B6 and CYP3A4. These two DMEs represent about 50% of the drug metabolizing potential in the body. […] Recently, there have also been studies performed indicating CARs role in energy metabolism and cancer therapy. Therefore, inducing CARs activity could have a potential effect on diabetes and cancer. Identifying environmental toxins and compounds which modulate CAR, through the use of the Tox21 10K compound collection, will be an important step in determining the toxicity and potential therapeutic effects these factors will have on the human body.
Assay Protocol Summary: A double-stable (hCAR and CYP2B6-2.2kb) transfected cell line, derived from human hepatoma (HepG2) cells, was utilized for the duration of the quantitative high-throughput screens. The HepG2-CYP2B6-hCAR cells suspended in DMEM culture medium supplemented with 10% FBS, 5 ug/mL blasticidin, 0.5 mg/mL geneticin, 100 U/mL penicillin and 100 ug/mL streptomycin were dispensed at 2500 cells/4 uL/well in 1536-well white solid bottom plates using a Multidrop Combi. After the assay plates were incubated at 37 C/5% CO2 for 4 hrs, 23 nL of compounds at 15 concentrations (from 5-48 columns) or positive control (from 1 to 4 columns) were transferred to the assay plates using a Pintool station. One uL of PK11195, was added using a Flying Reagent Dispenser to generate a final concentration of 0.75 uM PK11195 inside each well. After a 24 hr incubation period at 37 C/5% CO2, four uL of ONE-Glo reagent was added into the assay plates using a Flying Reagent Dispenser. After a 30 min incubation period at room temperature, the luminescence intensity in the assay plates was measured using a ViewLux plate reader.
Background: qHTS replaces the single test concentration by a dilution series.
For `O=C(O)CCCCCCCCC(=O)O`, the Potency result is “inactive”.

Turning to `CC(C)OC(=O)COc1ccc(Cl)cc1Cl`, the Potency entry was “inactive”.

In the case of `Cc1ccc2ncccc2c1`, the Potency entry is “inactive”.

In the case of `O=C(O)c1ccc(S(=O)(=O)N(Cl)Cl)cc1`, the Potency result is “inactive”.

With `O=C(O)c1ccccc1C(=O)O`, the Potency result was “inactive”.

Take `CN/C(=C\[N+](=O)[O-])NCCSCc1csc(CN(C)C)n1`: the Potency result was “inactive”.

`CN(C)c1ccc(O)c2c1C[C@H]1C[C@H]3[C@H](N(C)C)C(=O)C(C(N)=O)=C(O)[C@@]3(O)C(=O)C1=C2O`: the Potency entry was “inactive”.

Take `CC1(C)OC[C@@H]2O[C@@]3(C(=O)O)OC(C)(C)O[C@H]3[C@@H]2O1`: the Potency entry was “inactive”.

For `O=C(O)c1cc2ccccc2cc1O`, the Potency was 43.3 µM (active).

Regarding `CCO[Si](CCCN)(OCC)OCC`, the Potency entry is “inactive”.

With `CN1C(=O)CC[C@H]1c1cccnc1`, the Potency result is “inactive”.

Regarding `C=Cc1ccc(C)cc1`, the Potency entry is “inactive”.

Regarding `O=C1C(c2[nH]c3ccccc3c2O)=Nc2ccccc21`, the “activation” value is 0.361% (inactive).

Take `CCCCOC(=O)c1ccc(N)cc1`: the Potency is 23.7 µM (active).

For `CC(C)(C)c1cc(Cc2cc(C(C)(C)C)c(O)c(C(C)(C)C)c2)cc(C(C)(C)C)c1O`, the Potency entry was “inactive”.

On to `O=[N+]([O-])c1ccc2nc[nH]c2c1`, for which the Potency result is “inactive”.

Consider `COc1ccc(N)c(C)c1`, for which the Potency result is “inactive”.

`CC(C)CCCCCCCOC(=O)CCCCC(=O)OCCCCCCCC(C)C`: the Potency result was “inactive”.

`C[C@]12CCC(=O)C=C1CC[C@@H]1[C@@H]2[C@@H](O)C[C@@]2(C)[C@H]1CC[C@]2(O)C(=O)CO`: the Potency result was “inactive”.

As to `CCNC(=S)NCC`, the Potency entry is “inactive”.

Take `CNC(=S)N(C)C`: the Potency result is “inactive”.

Regarding `CC(C)CC(C)O` (stereo not given), the Potency entry was “inactive”.

As to `CC(C)(Oc1ccc(CCNC(=O)c2ccc(Cl)cc2)cc1)C(=O)O`, the Potency entry was “inactive”.

As for `COCCCN`, the Potency entry was “inactive”.

For the compound `N#Cc1ccccc1`, the Potency entry is “inactive”.

For the compound `O=C(O)c1ccc(C(=O)O)c(C(=O)O)c1`, the Potency entry is “inactive”.

As to `CC(C)=CCl`, the Potency result was “inactive”.

`O=c1[nH]cnc2[nH]ncc12`: the Potency entry is “inactive”.

On to `CCOCCOCCOCCO`, for which the Potency result is “inactive”.

For `CC(C)CC(=O)CC(C)CC(C)C` (stereo not given), the Potency entry is “inactive”.

For the compound `CC(=O)c1ccc(O)cc1`, the Potency result is “inactive”.

Take `CCNc1cccc(C)c1`: the Potency result is “inactive”.

As for `C=CC(C)CCCC(C)(C)O` (stereo not given), the Potency entry is “inactive”.

Regarding `CCCCCCCCCCCC(=O)OC`, the Potency entry was “inactive”.

Regarding `CCCCCCO`, the Potency result was “inactive”.

Consider `CCNc1ccccc1`, for which the Potency result is “inactive”.

For the compound `COC(=O)CCCC(=O)OC`, the Potency entry is “inactive”.

Regarding `O=C1c2ccccc2CCc2ccccc21`, the Potency is 31.3 µM (active) and 26.6 µM (active).

Take `CCCCCCCCCCCCCCCC(=O)OC(C)C`: the Potency result was “inactive”.

As for `CCCCCCCCCCCCCCCCO`, the Potency result is “inactive”.

Source of the values: PubChem BioAssay (Tox21).
